Our source for the z-score and composite z-score values is PubChem BioAssay.

A short description of test [1]: HepG2 liver cancer cell viability effects, profiling panel, resazurin fluorescence, 24 h, PK04 Diversity Set (AID 1172). As to conditions: higher = more signal. For orientation: The colour change of resazurin is a common sign of viable cells or microbes.
A short description of test [2]: basal S. cerevisiae growth modulation, no modifier, primary screen, OD600, strain BY4716, 24 h, basal condition (AID 1173). As to conditions: OD600, 24 h, higher = more signal, called active from +8 up or from −8 down.
Test [3] is described as follows: MM1S myeloma cell viability, profiling panel, resazurin fluorescence, basal, 24 h, PK04 Diversity Set (AID 1174).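 Further: MM1S multiple myeloma cell line.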 As to conditions: higher = more signal, called active from +8 up or from −8 down.
In test [4] the target is Dihydroorotate dehydrogenase (quinone), mitochondrial (Plasmodium falciparum (isolate 3D7)) (UniProt Q08210). Nature of the test: PfDHODH enzyme inhibitors, primary screen, biochemical, C-terminal His tag, absorbance 600 nm (AID 1175).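 Further: recombinant parasite enzyme with a five histidine tag at its C terminus.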 The conditions noted are these: DCIP absorbance 600 nm, higher = more signal, called active from +8 up or from −8 down.
Test [5] can be described thus: P. aeruginosa biofilm formation inhibitors, primary screen, strain PAO1, LB-PBS medium, absorbance 600 nm (AID 1176). The conditions noted are these: P. aeruginosa PAO1 growth/biofilm, A600, 12 h; higher = more signal.
The nature of test [6]: S. cerevisiae RM11-1a growth modifiers, primary screen, strain RM11-1a, OD600, basal, 24 h (AID 1177).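 Further: cultures grown under basal conditions with no added stressor.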 As to conditions: OD600, 24 h, higher = more signal, called active from +8 up or from −8 down.
Test [7] in a line: E. coli acrAB mutant growth effects, primary screen, E. coli filamentation inducers, strain DRC39, OD650, 24 h (AID 1178).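 Further: growth measured as culture turbidity by optical density at 650 nm.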 As to conditions: higher = more signal, called active from +8 up or from −8 down.
Test [8] is described as follows: E. coli acrAB mutant growth effects, primary screen, E. coli filamentation inducers, strain DRC39, OD650, 48 h (AID 1179).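 Further: screen aims at cell division blockers that make cells filament.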 The conditions noted are these: E. coli DRC39 delta-acrAB growth, higher = more signal, called active from +8 up or from −8 down.
The nature of test [9]: RPMI8226 myeloma cell viability, profiling panel, resazurin fluorescence, basal, 24 h, PK04 Diversity Set (AID 1180).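 Further: RPMI8826 multiple myeloma cell line at 5000 cells per well.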 As to conditions: higher = more signal.
The target of test [10] is E3 ubiquitin-protein ligase XIAP (Homo sapiens) (UniProt P98170). Nature of the test: XIAP binders, primary screen, biophysical, small-molecule microarray, fluorescence 635 nm (AID 1181).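 Further: score merges 667 nm emission and signal to noise over triplicate slides.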 The conditions noted are these: small-molecule microarray binding, higher = more signal.
Test [11] has as its system XIP peptide (Xip251-270) binding. Briefly: small-molecule binders of XIP peptide, primary screen, biochemical, small-molecule microarray, fluorescence 635/667 nm, 0.1 µg/mL protein (AID 1182). As to conditions: fluorescent protein binding, 635 nm, higher = more signal, called active from +8 up or from −8 down.
For the next test, the system named is XIP peptide (Xip251-270). Briefly: small-molecule binders of XIP peptide, primary screen, biochemical, small-molecule microarray, fluorescence 635/667 nm, 0.5 µg/mL protein (AID 1183). The conditions noted are these: small-molecule microarray binding, fluorescence 635 nm; higher = more signal.
Test [12] is described as follows: Plasmodium falciparum growth inhibition, primary screen, strain 3D7, DAPI fluorescence, 100 nL (AID 1184).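 Further: parasites grown inside human red blood cells in medium with human serum.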 The conditions noted are these: P. falciparum 3D7 growth, 3 d, higher = more signal.
For test [13], the target named is Homeobox protein Hox-A13 (Mus musculus) (UniProt Q62424). Briefly: inhibitors of HoxA13-DNA binding, primary screen, biochemical, fluorescence polarization, labeled oligonucleotide (AID 1185). As to conditions: 15 min, higher = more signal, called active from +8 up or from −8 down.
Test [14] is described as follows: inhibitors of hydroxyurea-induced Chk1 phosphorylation, primary screen, imaging, HeLa, phospho-Chk1 antibody, percent positive cells (AID 1186). The conditions noted are these: hydroxyurea-induced phospho-Chk1 immunofluorescence imaging, higher = more signal.
Test [15] is described as follows: inhibitors of hydroxyurea-induced Chk1 phosphorylation, primary screen, imaging, HeLa, phospho-Chk1 nuclear intensity (AID 1187). As to conditions: hydroxyurea-induced phospho-Chk1 immunofluorescence imaging, higher = more signal.

Each structure is given as a SMILES string. Active and inactive are the calls of the source. Unless noted, how the calls were made is not given here.

Chain of E3 ubiquitin-protein ligase XIAP (Homo sapiens) (P98170 whole entry, looked up): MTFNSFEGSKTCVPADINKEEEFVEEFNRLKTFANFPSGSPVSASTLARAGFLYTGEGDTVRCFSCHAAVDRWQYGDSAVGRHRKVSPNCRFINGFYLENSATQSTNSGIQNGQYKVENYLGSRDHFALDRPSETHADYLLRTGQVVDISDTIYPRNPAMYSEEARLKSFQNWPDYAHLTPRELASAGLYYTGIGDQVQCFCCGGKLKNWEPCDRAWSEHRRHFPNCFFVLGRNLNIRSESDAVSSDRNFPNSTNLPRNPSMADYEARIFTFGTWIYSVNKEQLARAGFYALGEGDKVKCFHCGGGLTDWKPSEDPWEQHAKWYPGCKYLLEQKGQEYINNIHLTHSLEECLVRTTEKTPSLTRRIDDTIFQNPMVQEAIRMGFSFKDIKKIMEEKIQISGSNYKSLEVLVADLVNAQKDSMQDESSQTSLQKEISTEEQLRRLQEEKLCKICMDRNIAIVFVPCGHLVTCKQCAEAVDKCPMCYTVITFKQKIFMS
Chain of Homeobox protein Hox-A13 (Mus musculus) (Q62424 whole entry, looked up): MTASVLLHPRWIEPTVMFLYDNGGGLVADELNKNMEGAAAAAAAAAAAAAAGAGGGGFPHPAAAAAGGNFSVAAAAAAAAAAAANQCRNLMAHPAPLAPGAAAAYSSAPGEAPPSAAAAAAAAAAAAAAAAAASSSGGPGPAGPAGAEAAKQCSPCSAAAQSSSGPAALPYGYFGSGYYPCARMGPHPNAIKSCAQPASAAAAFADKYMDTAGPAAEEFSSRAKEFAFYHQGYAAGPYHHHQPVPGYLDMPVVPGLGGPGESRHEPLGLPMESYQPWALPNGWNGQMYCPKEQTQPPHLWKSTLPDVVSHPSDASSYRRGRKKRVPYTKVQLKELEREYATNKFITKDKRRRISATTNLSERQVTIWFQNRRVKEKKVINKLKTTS
Chain of Dihydroorotate dehydrogenase (quinone), mitochondrial (Plasmodium falciparum (isolate 3D7)) (Q08210 whole entry, looked up): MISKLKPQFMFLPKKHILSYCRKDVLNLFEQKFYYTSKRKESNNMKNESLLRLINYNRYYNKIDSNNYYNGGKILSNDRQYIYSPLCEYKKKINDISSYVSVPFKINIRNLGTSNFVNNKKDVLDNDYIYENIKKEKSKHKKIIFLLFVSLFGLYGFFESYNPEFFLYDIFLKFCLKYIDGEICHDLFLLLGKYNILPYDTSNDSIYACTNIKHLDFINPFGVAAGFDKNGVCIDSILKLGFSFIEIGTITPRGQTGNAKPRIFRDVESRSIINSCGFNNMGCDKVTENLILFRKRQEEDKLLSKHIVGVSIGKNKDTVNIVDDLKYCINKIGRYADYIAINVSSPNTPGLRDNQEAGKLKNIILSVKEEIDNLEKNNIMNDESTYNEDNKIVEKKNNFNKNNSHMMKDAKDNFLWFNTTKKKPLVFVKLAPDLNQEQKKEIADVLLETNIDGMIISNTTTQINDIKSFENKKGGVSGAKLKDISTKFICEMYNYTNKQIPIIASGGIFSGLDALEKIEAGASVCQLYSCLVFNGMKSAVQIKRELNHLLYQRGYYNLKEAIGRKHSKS

Consider `CN1C(=O)C2C=CC(C(O)C=Cc3ccc([N+](=O)[O-])cc3)N(N3CCCCC3)C2C1=O` (centres undefined), for which the z-score in test [1] was -0.559; in test [2], -1.42 (inactive); in [3], -1.42 (inactive); in test [5] it was 1.01 (inactive); in test [6], -0.555 (inactive); in test [7] it was -0.685 (inactive). Moreover, the z-score in test [8] was -0.397 (inactive); in [9], -1.88; in test [12], 0.986; in test [13], -4.74 (inactive); in [14], 0.579 (inactive); in test [15], -0.157 (inactive). Further, the composite z-score in test [4] is -0.358 (inactive); in [10], 0.142; in [11], 0.62 (inactive); with XIP peptide (Xip251-270), 0.776.
Take `CC(C)(C)OC(=O)CC[C@@]1(C(=O)N2CCOCC2)N=C(c2ccc(OCCCO)cc2)O[C@@H]1c1ccccc1N=[N+]=[N-]`: the z-score in test [1] is 0.725; in test [2] it was 0.297 (inactive); in test [3] it was -0.894 (inactive); in test [5], -0.596 (inactive); in [6], 1.1 (inactive); in test [7], 0.611 (inactive). The z-score is 1.52 (inactive) in [8]; 0.066 in [9]; -1.97 in test [12]; -4.17 (inactive) in test [13]; -0.496 (inactive) in test [14]; -0.439 (inactive) in [15]. The composite z-score in test [4] was 0.668 (inactive); in [10] it was 0.205; in test [11] it was 0.14 (inactive); in the test on XIP peptide (Xip251-270) it was 0.84.
With `CC(=O)n1cc(C(O)C2C=CC3C(=O)N(c4ccccc4)C(=O)C3N2Nc2ccc(C#N)cc2)c2ccccc21` (centres undefined), the z-score in test [1] is -0.592; in [2], -2.71 (inactive); in [3], -0.897 (inactive); in test [5] it was 0.956 (inactive); in test [6] it was -0.129 (inactive); in test [7], -0.698 (inactive). For the same compound, the z-score in test [8] was -0.119 (inactive); in test [9] it was -0.189; in [12], 0.429; in [13], -3.54 (inactive); in test [14], -0.199 (inactive); in test [15], -0.217 (inactive). The composite z-score in test [4] is -0.796 (inactive); in [10] it was 0.147; in test [11] it was 1.16 (inactive); with XIP peptide (Xip251-270), 0.786.
For the compound `COCCCNC(=O)[C@@]1(C)c2ccccc2C(=O)N(Cc2ccccc2)[C@H]1c1ccc(CO)cc1`, the z-score was -0.0127 in [1]; -0.552 (inactive) in test [2]; 0.392 (inactive) in test [3]; 0.745 (inactive) in test [5]; -0.755 (inactive) in test [6]; -0.157 (inactive) in test [7]. The z-score is -0.275 (inactive) in [8]; -0.153 in [9]; -1.35 in [12]; -1.86 (inactive) in [13]; -0.258 (inactive) in test [14]; -0.432 (inactive) in test [15]. Also, the composite z-score in [4] is -0.121 (inactive); in test [10], -0.0304; in test [11], 0.132 (inactive); in the test with XIP peptide (Xip251-270), 0.947.
On to `O=C(CS)NCCCCCNC(=O)[C@H]1C[C@H]2C(=O)N[C@@H](Cc3ccccc3)C(=O)N2[C@H]1c1cccc(OCCO)c1`, for which the z-score was 0.219 in [1]; -0.525 (inactive) in test [2]; 0.782 (inactive) in test [3]; 0.932 (inactive) in test [5]; -0.572 (inactive) in test [6]; 1.94 (inactive) in [7]. The z-score was 1.68 (inactive) in test [8]; 0.889 in [9]; 0.0332 in [12]; -2.76 (inactive) in [13]; 0.0034 (inactive) in [14]; 0.483 (inactive) in test [15]. Also, the composite z-score was 0.761 (inactive) in test [4], 0.0585 in [10], 0.296 (inactive) in test [11] and 0.812 in the test with XIP peptide (Xip251-270).
Consider `CCCC[C@H]1C[C@@H]1[C@@H]1N(P(=O)(c2ccccc2)c2ccccc2)[C@](CO)(c2ccccc2)CC12CC2`, for which the z-score in [1] was -0.544; in test [2] it was 0.402 (inactive); in [3], -1.93 (inactive); in test [5] it was 0.411 (inactive); in test [6] it was 1.14 (inactive); in test [7] it was 0.0779 (inactive). Further, the z-score was -0.872 (inactive) in [8]; -6.02 in test [9]; 0.791 in test [12]; -2.7 (inactive) in test [13]; 0.335 (inactive) in test [14]; 0.514 (inactive) in [15]. Besides, the composite z-score in test [4] is -0.152 (inactive); in [10], 0.247; in test [11], -0.131 (inactive); with XIP peptide (Xip251-270), 0.518.
With `C=CC[C@@]1(C(=O)NCc2ccccc2)N=C(c2ccc(OCCCO)cc2)O[C@@H]1c1ccccc1CN=[N+]=[N-]`, the z-score was -0.46 in [1]; 1.36 (inactive) in test [2]; -1.89 (inactive) in test [3]; 1.1 (inactive) in test [5]; 2.33 (inactive) in test [6]; 0.537 (inactive) in test [7]. Besides, the z-score in test [8] was -0.793 (inactive); in [9], -1.45; in [12], -2.28; in test [13], -10.5 (active); in test [14], 0.168 (inactive); in test [15] it was 0.43 (inactive). The composite z-score in [4] was 1.63 (inactive); in test [10] it was 0.404; in test [11], -0.0368 (inactive); in the test with XIP peptide (Xip251-270), 0.496.
For `[N-]=[N+]=Nc1ccccc1[C@@H]1OC(c2ccc(OCCCO)cc2)=N[C@]1(CCS(=O)(=O)c1ccccc1)C(=O)N1CCCCC1`, the z-score in [1] is -0.644; in test [2] it was 1.69 (inactive); in [3], -1.66 (inactive); in test [5] it was 0.687 (inactive); in [6], 2.08 (inactive); in [7], -0.0955 (inactive). The z-score in test [8] is -0.933 (inactive); in test [9] it was -1.81; in [12], -2.23; in [13], -2.67 (inactive); in test [14], 0.0919 (inactive); in test [15], -0.121 (inactive). In addition, the composite z-score in test [4] is 1.06 (inactive); in test [10], -0.202; in test [11], 1.32 (inactive); in the test with XIP peptide (Xip251-270) it was 0.574.
On to `COCCOC(=O)N1C(=O)[C@@]2(c3cc(C#CCCO)ccc31)[C@H](C(=O)NC[C@H](O)c1ccccc1)[C@H]1C(=O)O[C@H](c3ccccc3)[C@H](c3ccccc3)N1[C@@H]2c1ccc(OCCO)cc1`, for which the z-score in test [1] was 0.76; in [2], 0.757 (inactive); in [3], 0.857 (inactive); in test [5], 1.75 (inactive); in test [6] it was 1.21 (inactive); in test [7], 0.696 (inactive). The z-score in test [8] was -0.567 (inactive); in test [9], 1.43; in test [12], -1.99; in test [13], -1.64 (inactive); in test [14], 0.0945 (inactive); in test [15], 0.298 (inactive). In addition, the composite z-score in test [4] was -0.689 (inactive); in test [10], 0.275; in test [11] it was -0.0001 (inactive); in the test on XIP peptide (Xip251-270), 0.577.
